According to PubChem BioAssay AID1159580 (chemical genetic matrix, 2015):
Where “and” joins values, the source holds several entries; their conditions need not be identical. Equal entries are not always repeated. Out of some 5,500 compounds screened, about 2,000 (36%) were called active. Inconclusive results (about 18%) are left out. Cut-off read from the data, not from the text of the source: active = normalized growth mostly below about 0.91 (no sharp cut-off); inconclusive = no clear call, values can overlap the other calls; inactive = mostly above about 0.92. This is one part of the list.

Assay: chemical genetic growth profiling, strain panel (AID 1159580);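 note: tested at 20 µM; growth read once vehicle control cultures reached saturation at 30 °C; 1 = growth at the plate median or of vehicle wells; lower values mean less growth of the strain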
Conditions: S. cerevisiae deletion strains, growth OD

Measured: normalized growth

O=C(O)c1ccccc1OP(=O)(O)O
inactive: locus YAL021C, strain ccr4, hits give low values 0.962 | locus YAL026C, strain drs2, hits give low values 1.01 | locus YAL030W, strain snc1, hits give low values 1 | locus YBL061C, strain skt5, hits give low values 1.01 | locus YBR009C, strain hhf1, hits give low values 1.03 | locus YBR021W, strain FUR4, hits give low values 1.01 | locus YBR023C, strain chs3, hits give low values 1.01 | locus YBR171W, strain sec66, hits give low values 1.01 | locus YBR229C, strain ROT2, hits give low values 1.01 | locus YBR231C, strain swc5, hits give low values 1.02 | locus YBR279W, strain paf1, hits give low values 1 | locus YCL011C, strain gbp2, hits give low values 1.01 | locus YCL016C, strain dcc1, hits give low values 1 | locus YCL029C, strain bik1, hits give low values 0.994 | locus YCL061C, strain MRC1, hits give low values 1 | locus YCL069W, strain vba3, hits give low values 0.997 | locus YCR088W, strain abp1, hits give low values 1.01 | locus YDL005C, strain med2, hits give low values 1 | locus YDL035C, strain GPR1, hits give low values 1.01 | locus YDL040C, strain nat1, hits give low values 0.996 | locus YDL074C, strain BRE1, hits give low values 1.02 | locus YDL101C, strain DUN1, hits give low values 1.02 | locus YDL134C, strain PPH21, hits give low values 1.02 | locus YDL185W, strain tfp1, hits give low values 0.976 | locus YDL192W, strain arf1, hits give low values 0.989 | locus YDR001C, strain nth1, hits give low values 0.993 | locus YDR069C, strain doa4, hits give low values 1.02 | locus YDR101C, strain arx1, hits give low values 1.01 | locus YDR137W, strain rgp1, hits give low values 0.987 | locus YDR150W, strain NUM1, hits give low values 1.01 | locus YDR159W, strain sac3, hits give low values 1.02 | locus YDR162C, strain NBP2, hits give low values 1.02 | locus YDR195W, strain ref2 1.01 | locus YDR297W, strain sur2, hits give low values 1 | locus YDR318W, strain mcm21, hits give low values 0.992 | locus YDR334W, strain swr1, hits give low values 1 | locus YDR335W, strain msn5, hits give low values 1.01 | locus YDR388W, hits give low values 0.987 | locus YDR392W, strain spt3, hits give low values 0.979 | locus YDR502C, strain sam2, hits give low values 0.994 | locus YEL003W, strain gim4, hits give low values 1.01 | locus YEL037C, strain rad23, hits give low values 0.997 | locus YEL061C, strain CIN8 (second series), hits give low values 1.01 | locus YEL061C, strain CIN8, hits give low values 1.01 | locus YER015W, strain faa2, hits give low values 1.01 | locus YER016W, strain bim1, hits give low values 1 | locus YER110C, hits give low values 0.992 | locus YER111C, strain swi4, hits give low values 1.01 | locus YER155C, strain BEM2 (second series), hits give low values 1.05 | locus YER155C, strain BEM2, hits give low values 1.01 | locus YER167W, strain BCK2, hits give low values 1.01 | locus YFR010W, strain ubp6, hits give low values 1.03 | locus YGL078C, strain dbp3, hits give low values 0.997 | locus YGL086W, strain mad1, hits give low values 0.996 | locus YGL167C, strain pmr1, hits give low values 1.01 | locus YGL173C, strain kem1, hits give low values 1.01 | locus YGL227W, strain vid30, hits give low values 1.01 | locus YGL240W, strain doc1, hits give low values 1.02 | locus YGL248W, strain PDE1, hits give low values 1.02 | locus YGL253W, strain hxk2, hits give low values 1.04 | locus YGR135W, strain pre9, hits give low values 0.988 | locus YGR252W, strain gcn5, hits give low values 0.97 | locus YHR013C, strain ard1, hits give low values 0.997 | locus YHR027C, strain rpn1, hits give low values 1 | locus YHR030C, strain SLT2, hits give low values 1.01 and 0.96 | locus YHR079C, strain IRE1 (second series), hits give low values 0.996 | locus YHR079C, strain IRE1, hits give low values 0.95 | locus YHR094C, strain hxt1, hits give low values 0.991 | locus YHR129C, strain ARP1, hits give low values 1.01 | locus YHR142W, strain chs7, hits give low values 0.958 | locus YHR200W, strain rpn10, hits give low values 0.995 | locus YIL066C, strain RNR3, hits give low values 1.02 | locus YIL073C, strain SPO22, hits give low values 0.999 | locus YIL125W, strain kgd1, hits give low values 0.987 | locus YIR030C, strain dcg1, hits give low values 0.995 | locus YJL092W, strain hpr5, hits give low values 1 | locus YJL095W, strain BCK1 (second series), hits give low values 1 | locus YJL095W, strain BCK1, hits give low values 1.03 and 0.973 | locus YJL115W, strain asf1, hits give low values 0.99 | locus YJL129C, strain trk1, hits give low values 1 | locus YJL134W, strain LCB3, hits give low values 1 | locus YJL154C, strain vps35, hits give low values 0.996 | locus YJL164C, strain tpk1, hits give low values 0.981 | locus YJL166W, strain qcr8, hits give low values 1.01 | locus YJL168C, strain set2, hits give low values 0.986 | locus YJL187C, strain SWE1 (second series), hits give low values 1.02 | locus YJL187C, strain SWE1, hits give low values 0.997 | locus YJR043C, strain POL32, hits give low values 1.01
